The source of these data is PubChem BioAssay (NCI).

Values joined by “and” are separate entries in the source; they are usually repeats but may differ in a detail not shown here. Equal entries are not always repeated. The panel holds about 79,000 compounds, 15% with a hit somewhere; the sample as a whole holds those more often. A number with no mark means an inactive call. Active and inactive are the calls of the source. No stated cut-off is given here; in the data, active means growth inhibition above about 70%; inactive means the rest.

Assay [1] can be described thus: NCI Yeast Anticancer Drug Screen. Data for the rad50 strain (AID 155).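 Further: 0% = growth of vehicle-only cultures of the same strain.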 Conditions: S. cerevisiae rad50 strain growth inhibition; at 50.0 µM; hits give high values. In outline:
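Cells are treated with compound, grown, and their growth is then scored against vehicle-only cultures of the same repair-deficient yeast strain.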

The nature of assay [2]: NCI Yeast Anticancer Drug Screen. Data for the mec2-1 strain (AID 157). Conditions: S. cerevisiae mec2-1 strain, at 50.0 µM, hits give high values. The essentials:
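Strain: mec2-1 (DNA repair/cell cycle alteration). Compound exposure, then growth measured; inhibition expressed relative to vehicle.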

Assay [3] is described as follows: NCI Yeast Anticancer Drug Screen. Data for the sgs1 mgt1 strain (AID 161).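 Further: 0% = growth of cultures given vehicle only.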 Conditions: S. cerevisiae sgs1 mgt1 strain, at 50.0 µM, hits give high values. The essentials:
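Read-out: growth inhibition vs vehicle controls. Cells: mutant yeast strain deficient in DNA damage repair.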

Assay [4] in a line: NCI Yeast Anticancer Drug Screen. Data for the cln2 rad14 strain (AID 165).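 Further: 0% = growth equal to vehicle treated cultures.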 To be noted: S. cerevisiae cln2 rad14 strain, at 50.0 µM, hits give high values. The essentials: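 Compounds are applied to the cln2 rad14 yeast strain, and growth is then compared with that of vehicle-treated cultures to give inhibition.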
A short description of assay [5]: NCI Yeast Anticancer Drug Screen. Data for the bub3 strain (AID 167). To be noted: S. cerevisiae bub3 mutant strain, at 50.0 µM, hits give high values. In outline: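 Part of a panel of yeast mutants defective in DNA damage repair or cell cycle regulation. Each strain is grown with compound, and inhibition is calculated relative to solvent-treated cultures.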
The nature of assay [6]: NCI Yeast Anticancer Drug Screen. Data for the mlh1 rad18 strain (AID 175). To be noted: S. cerevisiae mlh1 rad18 strain growth inhibition; at 50.0 µM; hits give high values. The essentials: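 Read-out is yeast growth inhibition, calculated against vehicle-only controls. The compound was applied to a strain engineered with DNA damage repair alterations.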

For the compound `CCCCOC(=O)C(O)CF` (stereo not given), the growth inhibition in assay [1] was -25.2%; in assay [2], -10.1%; in assay [3], -0.25%; in assay [4], 1.6%; in assay [5], 1.05%; in assay [6] it was -29.6%.

Regarding `NC(=Nc1ccccc1)N/N=C/c1c[nH]c2ccccc12`, the growth inhibition in assay [1] was -15.2%; in assay [2], -14.9%; in assay [3], -20.2%; in assay [4], 3.45%; in assay [5], -7.15%; in assay [6], -50%.

On to `CC(C(=O)O)C(Br)C(=O)O` (stereo not given), for which the growth inhibition in assay [1] was -9%; in assay [2], -8.7%; in assay [3], 1.7%; in assay [4], 3.55%; in assay [5] it was 5.85%; in assay [6], 9.7%.

For `O=[As](O)(O)c1cc(N=Nc2ccc(-c3ccc(N=Nc4cc([As](=O)(O)O)c(O)cc4O)cc3)cc2)c(O)cc1O`, the growth inhibition in assay [1] is 0.1%; in assay [2] it was 44%; in assay [3], 33.2%; in assay [4], -19.7%; in assay [5] it was -4.2%; in assay [6], 25.4%.

In the case of `O=C1NC(=O)C(F)C(O)N1` (stereo not given), the growth inhibition in assay [1] is -22.8%; in assay [2], -17.8%; in assay [3] it was -6.15%; in assay [4], -14.8%; in assay [5], 16.1%; in assay [6], -8.2%.

For the compound `CC(NC(=O)C(c1ccccc1)c1ccccc1)C(=O)O` (stereo not given), the growth inhibition in assay [1] was 2.35%; in assay [2], 12.6%; in assay [3] it was -1.5%; in assay [4], -17.2%; in assay [5] it was 1.4%; in assay [6], 14.9%.

Turning to `C=Cc1cc(OC)c2c(c1)c(=O)oc1c2cc(OC)c2c(O)ccc(C3OC(C(C)O)C(O)C3O)c21` (stereo not given), the growth inhibition was 88% (active) in assay [1]; 91.7% (active) in assay [2]; 89.1% (active) in assay [3]; 90.2% (active) in assay [4]; 90% (active) in assay [5]; 89.3% (active) in assay [6].

For `C1N2CN3CN1CN(C2)C3.[Cu+2]`, the growth inhibition was -15.4% in assay [1]; -9.85% in assay [2]; -14.7% in assay [3]; -8.5% in assay [4]; -15% in assay [5]; -6.9% in assay [6].

Take `COC(=O)Cc1ccccc1`: the growth inhibition in assay [1] was -4.4%; in assay [2] it was 15.1%; in assay [3] it was -31.8%; in assay [4], 5.9%; in assay [5], -50.5%; in assay [6], -19.5%.

For the compound `Cc1c2n(c3ccccc13)CC1CON(C)C21` (stereo not given), the growth inhibition is -14.4% in assay [1]; -11.5% in assay [2]; -8.95% in assay [3]; -1.3% in assay [4]; -31.4% in assay [5]; -19.9% in assay [6].

Regarding `CC(C)CCCC(C)[C@H]1CCC2[C@@H]3CCC4Cc5nc6c(nc5C[C@]4(C)C3CC[C@@]21C)CC1CC[C@@H]2C(CC[C@@]3(C)C2CC[C@@H]3O)[C@@]1(C)C6` (stereo not given in full), the growth inhibition was -7.05% in assay [1]; -37.7% in assay [2]; -12% in assay [3]; -7.9% in assay [4]; 12.8% in assay [5]; 7.95% in assay [6].

For `[N-]=[N+]=NC1C2CC3CC(C2)CC1C3` (stereo not given), the growth inhibition is -15.7% in assay [1]; 8.3% in assay [2]; -7.2% in assay [3]; -6.6% in assay [4]; -10.7% in assay [5]; -24.8% in assay [6].

Turning to `COc1cc2c(cc1O)CC1CC(=O)CCN1C2` (stereo not given), the growth inhibition in assay [1] was -3.4%; in assay [2], 4.5%; in assay [3], -12.1%; in assay [4], -6.85%; in assay [5] it was -10.8%; in assay [6], -0.75%.

As for `N/C(=N\S(=O)(=O)c1ccccc1)N[N+](=O)[O-]`, the growth inhibition in assay [1] is 5.15% and -5.6%; in assay [2], -1.15% and -8.9%; in assay [3], -9.05% and -5.2%; in assay [4], -39.2% and -2.6%; in assay [5] it was -9.25% and 7.05%; in assay [6], 4.45% and -9.75%.

Turning to `CC1C2Cc3ccc(O)cc3C1(C)CCN2CCC(=O)c1ccccc1` (stereo not given), the growth inhibition in assay [1] is -8.85%; in assay [2], 1.4%; in assay [3], -7.3%; in assay [4], 18.2%; in assay [5] it was 5.6%; in assay [6], 9.55%.

With `CP(C)C.[Ag][I]`, the growth inhibition in assay [1] was -26.4%; in assay [2], -7.85%; in assay [3], -0.15%; in assay [4] it was -41.2%; in assay [5], -9.3%; in assay [6] it was -2.4%.

As for `CCCN(CCC)C(=O)[S-].CCCN(CCC)C(=O)[S-].[Ni+2]`, the growth inhibition in assay [1] was 35%; in assay [2], -6.25%; in assay [3], 33.4%; in assay [4], -38.6%; in assay [5], 2.7%; in assay [6], -3.5%.

Take `[O-]c1n[n+](C2CCCCC2)no1`: the growth inhibition in assay [1] is -11.4%; in assay [2], -7.6%; in assay [3], -45.7%; in assay [4], -31.1%; in assay [5] it was 2.4%; in assay [6] it was -13.4%.

For `CC(=O)Nc1ccc(NN=O)cn1`, the growth inhibition was 40.9% in assay [1]; 4.7% in assay [2]; -15.9% in assay [3]; -7.95% in assay [4]; -37.8% in assay [5]; 12.2% in assay [6].

For `COP1(=O)Oc2ccccc2C(=O)C(C(F)(F)F)(C(F)(F)F)O1` (stereo not given), the growth inhibition in assay [1] is -16.9%; in assay [2] it was -1.6%; in assay [3], -15.8%; in assay [4], 5.05%; in assay [5], -20.2%; in assay [6], -34.1%.
